Bioassay records from PubChem BioAssay.
In the library only some 4.2% were active in any assay of this set; here they are far more common.
NALP3 yeast inh: inhibitors of NALP3 inflammasome in yeast. 0.39% of 330,000 active. Yeast reconstituted NLRP3/ASC/caspase-1, beta-gal luminescence, 24 h. inhibition, % at 10 µM;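 active means inhibition of 50% or more; inactive means inhibition below 50%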
tim10-1 inh: tim10-1 yeast growth inhibition; inhibition, % at 20 µM; 2.2% of 330,000 active; AID 463190; S. cerevisiae tim10-1 ts strain growth, BacTiter-Glo, 24 h;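 active means inhibition of at least 40%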;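 further: mutant grown at 25 °C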
V-ATPase pHluor: yeast V-ATPase proton transport regulation by pHLuorin; S. cerevisiae, pHLuorin cytosolic pH fluorescence; response, % at 10 µM; 0.37% of 350,000 active; AID 504577; in the data active means response mostly above about 7.3%, no sharp cut-off; inactive means mostly below about 5.4%; further: actives read high
tim23-1 inh: growth inhibitors of tim23-1 mutant yeast. S. cerevisiae tim23-1 growth, BacTiter-Glo luminescence, 24 h. inhibition, % at 20 µM. 1.3% of 330,000 active;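 active means growth inhibition of the mutant yeast at or above 50%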;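 further: temperature-sensitive mutant grown at 25 °C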
NALP1 inh: blocks the NALP1 inflammasome reconstituted in yeast; S. cerevisiae NALP1/ASC/caspase-1 growth, X-gal OD620, 72 h; inhibition, % at 10 µM; 0.61% of 280,000 active; AID 2071; in the data active means inhibition mostly above about 24%, no sharp cut-off; inactive means mostly below about 32%
TIM10 inh: TIM10 yeast growth inhibition; S. cerevisiae TIM10 strain growth, BacTiter-Glo luminescence, 24 h; 1.4% of 330,000 active; inhibition, % at 10 µM;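 active means inhibition of 40% or more at the single tested concentration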;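 further: wild-type TIM10 isogenic control strain grown at permissive 25 °C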
tim10-1 confirm: tim10-1 yeast growth inhibition, confirmed. shares compounds with tim10-1 inh. S. cerevisiae tim10-1 ts strain growth, BacTiter-Glo, 24 h. inhibition, % at 20 µM. 56% of 7,400 active;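 active means inhibition of yeast growth at or above a set limit in either of two repeat tests at 20 µM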;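 further: tim10-1 mutant grown at permissive 25 °C to find synthetic lethal compounds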
Large screens that a line does not name were inactive (follow-up assays come after a bar, where shown).

CCOC(=O)CNC(=O)COc1coc(CN2CCN(Cc3ccccc3)CC2)cc1=O	none
CCc1ccc(OC)c(-c2csc(N)n2)c1	none
Clc1ccc(-c2nc3cnccn3c2Nc2ccc3c(c2)OCO3)cc1	tim10-1 inh 45.4 | tim10-1 confirm 35.4
CC(C)c1ccc(S(=O)(=O)N2CCN(C(=O)Cc3ccsc3)CC2)cc1	tim10-1 inh 42.9 (no result: NALP1 inh) | tim10-1 confirm inactive
S=c1[nH]cc(-c2ccccc2)n1-c1ccccc1	tim10-1 inh 44 | tim10-1 confirm inactive
CCN1C(=O)/C(=C\N(C)C)c2ccccc21	none
Cc1ccc(NC(=O)c2ccc3c(c2)nnn3C)cc1	none
O=C(c1ccc2ccccc2n1)N1CCN(c2ccccc2O)CC1	none
COc1ccccc1-c1c(C)nn2c(N3CCOCC3)cc(C)nc12	none
COC(=O)[C@@]12CCCN1[C@H](c1ccc(-c3ccccc3)cc1)[C@H]1C(=O)N(C)C(=O)[C@H]12	none (no result: NALP1 inh)
CSc1nnc(-c2ccc([N+](=O)[O-])cc2)o1	none
Cc1cc(C)c2c(NC(=S)NC(=O)c3ccccc3)nn(C)c2n1	tim10-1 inh 50 | tim10-1 confirm inactive
Cc1ccc2c3c1C(=O)C(=O)N3C(C)(C)CC2C (centres undefined)	none
O=S(=O)(c1ccc(Cl)cc1)N1CCC(O)(CN2CCN(Cc3ccccc3)CC2)CC1	none
COc1ccc(-c2cc(-c3ccccc3)c(C#N)c(S(C)=O)n2)cc1 (centres undefined)	tim10-1 inh 45 | tim10-1 confirm 30
CC(c1ccco1)N(C(=O)c1ccc(Cl)c([N+](=O)[O-])c1)c1ccccn1 (centres undefined)	none
Cc1cc2ccccc2n2c(SCC(=O)N3CCc4ccccc4C3)nnc12	none
O=[N+]([O-])c1ccc(/C=N/n2c(CO)nc3ccccc32)s1	none
Cc1nc(N2CCCCC2)c2c(C)c(C(=O)Nc3ccc4c(c3)OCCO4)sc2n1	tim10-1 inh 46 | tim10-1 confirm 31
COc1ccc(S(=O)(=O)N2CCC(C(=O)NCCC(=O)Nc3cccc(OC)c3)CC2)cc1	none
CCN1CCS/C1=C/C=C/C1=[N+](CC)CCS1	none (no result: NALP3 yeast inh, tim10-1 inh, tim23-1 inh, TIM10 inh)
COc1cc(Nc2nc3ccccc3nc2NS(=O)(=O)c2ccc([N+](=O)[O-])cc2)cc(OC)c1OC	tim10-1 inh 46 | tim10-1 confirm 35
O=C1/C(=C/c2cccnc2)SC(=NCc2ccccc2)N1Cc1ccccc1	none
Clc1ccc(-c2nc3cnccn3c2NC2CCCC2)cc1	tim10-1 inh 49.6 | tim10-1 confirm inactive
COC(=O)c1cc(S(=O)(=O)N2CCN(c3cccc(C)c3C)CC2)c[nH]1	tim10-1 inh 51 | tim10-1 confirm 30
O=[N+]([O-])c1ccc(Nc2ccc(Cl)cc2)nc1	tim10-1 inh 59 | tim10-1 confirm 42
CN(CC(=O)NC1CCCCCC1)S(=O)(=O)c1ccc(F)cc1	none
O=C(NCC1CCCO1)c1ccc2c(c1)N(Cc1ccccc1)CCS2 (centres undefined)	tim10-1 inh 41.3 | tim10-1 confirm inactive
NS(=O)(=O)c1ccc(NCc2ccccc2OCc2ccc(F)cc2)cc1	tim10-1 inh 44 | tim10-1 confirm inactive
COc1ccc2c(c1)CCc1c(C(=O)N3CCCc4ccccc43)noc1-2	tim10-1 inh 44.8 | tim10-1 confirm 34.4
COc1ccc(N2CCN(c3cc(C)nc4ccc(OC)cc34)CC2)cc1	tim10-1 inh 42.5 | tim10-1 confirm inactive
CCCN1C(=O)C(NC(=O)c2ccncc2)(C(F)(F)F)C2=C1CC(C)(C)CC2=O (centres undefined)	none
Cc1ccc(-n2ncc(C(=O)Nc3ccc(Cl)cc3)c2C2CCNCC2)cc1C	none
O=S(=O)(c1ccccc1)N(Cc1ccccn1)Cc1ccccn1	none
CCc1nnc(NC(=O)c2cc(-c3ccccn3)nc3ccc(Br)cc23)s1	tim10-1 inh 83 | tim10-1 confirm inactive
COc1ccccc1C(CCNCc1ccccc1)c1ccc(OC(C)C)cc1 (centres undefined)	tim10-1 inh 41 | tim10-1 confirm 31
Cc1nc(SC2CC(=O)N(c3ccccc3)C2=O)n[nH]1 (centres undefined)	none (no result: V-ATPase pHluor)
COc1ccc([N+](=O)[O-])cc1NC(=O)Cc1ccccc1Cl	none
Oc1ccc(Br)cc1-c1cc(-c2ccccc2Cl)[nH]n1	none
Cc1nn(Cc2ccc(Cl)cc2Cl)c(C)c1NC(=O)C1C2CCC(O2)C1C(=O)O (centres undefined)	tim10-1 inh 40.8 | tim10-1 confirm inactive
COc1cc(-c2nnc3sc(C4CCCCC4)nn23)cc(OC)c1OC	none (no result: NALP1 inh)
COc1ccccc1CNC(=O)CCc1ccccc1	none
CCCCc1ccc(-c2nn[nH]n2)nc1	none (no result: NALP3 yeast inh, tim10-1 inh, tim23-1 inh, NALP1 inh, TIM10 inh)
COc1ccc(/C=C2/SC(=S)N(Cc3ccccc3)C2=O)cc1O	none
C[C@@H]1CN([C@H](C)CO)C(=O)CCCn2cc(nn2)CO[C@H]1CN(C)C(=O)Nc1ccc(-c2cccs2)cc1	none (no result: NALP3 yeast inh, tim10-1 inh, tim23-1 inh, NALP1 inh, TIM10 inh)
O=S(=O)(c1ccccc1)N1CCN(Cc2ccccc2C(F)(F)F)CC1	tim10-1 inh 40.4 | tim10-1 confirm inactive
CC12CCC(C(=O)NC(c3ccccc3)c3ccccc3)(OC1=O)C2(C)C (centres undefined)	tim10-1 inh 42 | tim10-1 confirm inactive
CCCCSCCCNC(=O)Nc1ccc(C)c(C)c1	tim10-1 inh 47 | tim10-1 confirm inactive
O=C(c1ccco1)N1CCCC(c2nc3c(nnn3Cc3cccc(Cl)c3)c(=O)[nH]2)C1 (centres undefined)	tim10-1 inh 52.7 (no result: V-ATPase pHluor) | tim10-1 confirm inactive
O=c1c2ccccc2c(C=Nc2ccccc2O)c(O)n1-c1nccs1	none
Cc1ccc(S(=O)(=O)Nc2ccc(N=Nc3ccc(O)cc3)cc2)cc1	tim10-1 inh 40 (no result: NALP1 inh) | tim10-1 confirm 47
CCOC(=O)c1cnc(SCC(=O)OCC(=O)N(CC)C2CCS(=O)(=O)C2)nc1N (centres undefined)	none (no result: NALP1 inh)
CC(CCc1ccccc1)NC(=O)COC(=O)c1ccc(S(C)(=O)=O)c([N+](=O)[O-])c1 (centres undefined)	tim10-1 inh 46 | tim10-1 confirm inactive
CCN(CC)CCN(C(=O)c1ccc2ccccc2c1)c1nc2ccc(OC)cc2s1	tim10-1 inh 49 | tim10-1 confirm inactive
CCC(/C=C1\Oc2ccc(OC)cc2N1C)=C\c1sc2ccccc2[n+]1CCCS(=O)(=O)[O-]	none (no result: NALP3 yeast inh, tim10-1 inh, tim23-1 inh, NALP1 inh, TIM10 inh)
Cc1ccc(-c2csc3ncnc(N4CCN(c5ccccc5O)CC4)c23)cc1	tim10-1 inh 44 | tim10-1 confirm inactive
Cn1nc(C(F)(F)F)c(C(=O)Nc2ccc(F)cc2F)c1Sc1cccc(Cl)c1	tim10-1 inh 44 | tim10-1 confirm 34
CC(C)(C)NC(=O)C(c1cccs1)N(Cc1ccc(F)cc1)C(=O)c1csnn1 (centres undefined)	tim10-1 inh 43 | tim10-1 confirm inactive
COCCCn1c(SCC(=O)N2CC(=O)Nc3ccccc32)nnc1-c1ccoc1C	none
COc1ccc(C(=O)COC(=O)CCc2nc3ccccc3[nH]c2=O)cc1Br	none
